# Results: PubChem BioAssay AID1688 (National Center for Advancing Translational Sciences (NCATS), 2009)
# About 2,400 (1.1%) of roughly 220,000 compounds were called active. Another 7% or so got no clear call; they are omitted. Calls come from the whole dose curve; as a rule, active = well fitted inhibition curve with a large enough effect; inconclusive = small, poorly fitted or top-dose-only effect, or effect the other way; inactive = no such curve, though single readings can be large or run the other way. Only a selection was taken, and actives are over-represented in it overall.
# Experiment: qHTS Multiplex Assay to Identify Dual Action Probes in a Cell Model of Huntington: Aggregate Formation (GFP); note: nearly all actives have a fitted effect of over 60% in size
# Settings: PC12 HttQ103-GFP aggregates, Acumen cytometry, 40 h; series mostly up to 9.22 µM; activity change, negative = inhibition: at the top concentration
# Method in brief: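 PC12/HTTQ103-GFP, ecdysone-inducible; teb 100 nM; cpd qHTS titration; GFP aggregates read on laser cytometer, Ex 488/Em 500-530 nm.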
# % is set by controls: 0 for no effect and ±100 for the full control effect; potency is the fitted concentration of half-maximal effect.
Structure (SMILES),"activity change, negative = inhibition",Potency
O=C(N/N=C/c1ccccn1)c1cccnc1,-3.79% (inactive),–
COc1ccc(-c2[nH]ncc2/C=N/NC(=O)c2cc(Br)ccc2O)c(OC)c1,-30.4% [at 46.1 µM] (inactive),–
NCCCCC(N)C(=O)O (stereo unspecified),-9.12% [at 46.1 µM] (inactive),–
Cn1nnc(NC(=O)CSc2ncn[nH]2)n1,-1.4% [at 46.1 µM] (inactive),–
O=C(O)CC1(CC(=O)Nc2cccc(C(F)(F)F)c2)CCCC1,35.4% (inactive),–
COCCNC(=O)c1snc2ccc(Cl)cc12,–,10 µM (active)
COc1ccc2[nH]c(=S)cc(C)c2c1,19.9% (inactive),–
O=C(N/N=C/c1ccccc1O)/C(=C/c1ccccc1)CCO,–,7.94 µM (active)
Cc1cccc(NC(=O)CSc2nnc(CCNC(=O)OC(C)(C)C)o2)c1C,-7.25% (inactive),–
COc1ccc(-c2csc(NC3OC(=O)c4ccccc43)n2)cc1 (stereo unspecified),-6.69% (inactive),–
COC(=O)c1ccc(Cc2ccccc2)o1,–,0.0004 µM (active)
O=C(Nc1nncs1)c1ccccc1NS(=O)(=O)c1cccs1,-25.2% [at 46.1 µM] (inactive),–
C/C(=N\NC(=O)CNC(=O)C(c1ccccc1)c1ccccc1)c1ccc(C)cc1,–,12.6 µM (active)
O=S(=O)(c1ccc(F)cc1)N1CC=C(c2ccccc2)CC1,-11.9% (inactive),–
O=C1N(c2ccccc2)C(=Nc2ccccc2)SC12CC2,-12.3% (inactive),–
O=C1CCCN1CCCNc1ncnc2c1[nH]c1ccccc12,10.3% [at 46.1 µM] (inactive),–
COc1ccc(C(=O)NC(=S)NNC(=O)CCc2ccccc2)cc1,-24% [at 46.1 µM] (inactive),–
CCOC(=O)C(NC(C)=O)C(=O)Nc1ccc(OC)cc1 (stereo unspecified),1.08% (inactive),–
Cc1nc(CNS(=O)(=O)c2cc([N+](=O)[O-])ccc2C)cs1,0.787% (inactive),–

Structure (SMILES),"activity change, negative = inhibition",Potency
COCc1cc(=O)[nH]c(SC)n1,-34.4% (inactive),–
CN(C)c1ccc(/C=N/N(Cc2ccccc2)c2ccccc2)cc1,0.998% [at 46.1 µM] (inactive),–
COc1ccc(Cn2c(=O)sc3ccccc32)cc1OC,–,0.631 µM (active)
COC(=O)c1ccc(NC(=O)c2ccccc2NS(=O)(=O)c2ccccc2)cc1,–,11.2 µM (active)
CCOC(=O)c1c(C)oc(C)c(C(=O)OCC)c1=O,-16.8% (inactive),–
O=c1c2ccccc2cnn1Cc1n[nH]c(=S)n1-c1ccccc1F,-0.823% (inactive),–
CCN(CC(=O)Nc1ccc(S(=O)(=O)N2CCCC2)cc1)CC(=O)Nc1cccc(OC)c1,-1.97% (inactive),–
COC(C(=O)Nc1ccc(C(C)=O)cc1)c1ccccc1 (stereo unspecified),3.95% [at 46.1 µM] (inactive),–
COCCN1C2=C(COC(C)(C)C2)C(=S)NC1c1ccccc1 (stereo unspecified),23.8% (inactive),–
CC(C)(C)n1cnnc1Sc1ccc([N+](=O)[O-])cn1,4.48% (inactive),–
CN(c1ccccc1)S(=O)(=O)c1cc(C(=O)OCC(=O)N2CCN(C(=O)c3ccco3)CC2)ccc1Cl,2.29% [at 46.1 µM] (inactive),–
CN(C(=O)CCn1c(=S)oc2ccccc21)C1CCCCC1,-13.5% (inactive),–
CCOC(=O)C1=C(c2ccc(OC)cc2)C(=O)c2ccccc2C1=O,–,11.2 µM (active)
CC(C)Sc1nnc([C@H](Cc2ccccc2)NC(=O)OC(C)(C)C)o1,9.88% (inactive),–
Cc1ccc(N2C(=O)CN=C2Nc2nc(C)cc(C)n2)cc1,8.49% (inactive),–
NC(=O)C(=O)N/N=C/c1ccc([N+](=O)[O-])o1,-100% [at 46.1 µM] (inactive),–
COc1cccc(OC)c1CN(C)C(=O)c1cnccc1C(F)(F)F,0.946% (inactive),–
CC1CCN(c2c(NCc3ccc(C(=O)NCc4ccccc4)cc3)c(=O)c2=O)CC1,3.19% (inactive),–
CCc1ccc2nc(Nc3ncc(C(C)=O)c(C)n3)nc(C)c2c1,-19.3% (inactive),–

Structure (SMILES),"activity change, negative = inhibition",Potency
COc1ccccc1CNC(=O)CCn1c(=O)sc2ccccc21,0.103% [at 46.1 µM] (inactive),–
CCOC(=O)CSc1nnc(NC(=O)c2cccc(S(=O)(=O)N3CCCC3)c2)s1,–,1 µM (active)
CC(C)(C)C(=O)NNC(=O)c1ccc(Oc2cc(Cl)cc(Cl)c2)o1,-4.94% (inactive),–
CC(C)(C)OC(=O)NCCCCCC(=O)N/N=C/c1coc2ccccc2c1=O,-27.8% (inactive),–
c1ccc(Cc2cc[n+](Cc3ccccc3)cc2)cc1,-10.7% (inactive),–
COC(=O)c1cccc(NS(C)(=O)=O)c1,4.68% (inactive),–
Cc1nc2c(-c3ccccc3)c(C)[nH]n2c(=O)c1Cl,–,10 µM (active)
O=C(Nc1ccc2ccccc2c1)/C(=C/c1cccc(Br)c1)NC(=O)c1ccco1,-8.13% [at 46.1 µM] (inactive),–
O=C(COc1ccccc1[N+](=O)[O-])N/N=C/c1ccc[nH]1,27.9% (inactive),–
CCc1cc(C(=O)c2ccc(OC)cc2)c(NC(=O)CN2CCN(C)CC2)s1,-4.7% (inactive),–
COc1ccc(Cc2nnc(N/N=C/c3ccccc3O)[nH]c2=O)cc1OC,–,1.26 µM (active)
Cc1ccc(-c2ncc(Cl)cc2-c2ccc(S(C)(=O)=O)cc2)cn1,1.61% [at 46.1 µM] (inactive),–
CCOc1cc(N2CCOCC2)c(OCC)cc1NC(=O)COc1cccc2cccnc12,–,3.55 µM (active)
Cc1cc(NCc2cccnc2)no1,-1.89% (inactive),–
Cc1cc(N)n(-c2ccc(S(=O)(=O)N3CCCC3)cc2[N+](=O)[O-])n1,-12.1% (inactive),–
O=C(CCCN1C(=O)/C(=C\c2ccco2)SC1=S)Nc1cccc2ccccc12,24.3% (inactive),–
Cc1cc(C(=O)Nc2c(C)nn(Cc3ccccc3)c2C)on1,-1.37% [at 46.1 µM] (inactive),–
COc1ccc(NC(=O)C2=NNC(=O)CC2)cc1S(=O)(=O)N1CCCCC1,-9.93% (inactive),–
